{"source": "the supplement of paper PMC8728848", "assay_in_all_cases": "glycan array binding signal (z-score within array); higher = stronger binding", "details_in_all_cases": "glycan notation: IUPAC condensed, linker removed", "key": {"[1]": {"molecular_target": "Fuc(a1-2)Gal(b1-3)GalNAc(b1-3)Gal(a1-4)Gal(b1-4)Glc", "in_short": "(§1)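 Negative Z-scores can be read as non-binding. The Z-score is calculated within each array and then averaged across arrays of one protein sequence at different concentrations or buffers and across linkers. Arrays, 3228 in all, were curated from the Consortium for Functional Glycomics database and kept only where the protein sequence was available.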"}, "[2]": {"molecular_target": "Fuc(a1-2)Gal(b1-4)GlcNAc(b1-2)Man(a1-3)[Fuc(a1-2)Gal(b1-4)GlcNAc(b1-2)Man(a1-6)]Man(b1-4)GlcNAc(b1-4)GlcNAc", "in_short": "as §1"}, "[3]": {"molecular_target": "Fuc(a1-2)Gal(b1-4)GlcNAc(b1-3)Gal(b1-4)GlcNAc(b1-2)Man(a1-3)[Fuc(a1-2)Gal(b1-4)GlcNAc(b1-3)Gal(b1-4)GlcNAc(b1-2)Man(a1-6)]Man(b1-4)GlcNAc(b1-4)GlcNAc", "in_short": "as §1"}, "[4]": {"molecular_target": "Fuc(a1-2)Gal6S(b1-3)GlcNAc6S", "in_short": "as §1"}, "[5]": {"molecular_target": "Fuc(a1-2)[Gal(a1-3)]Gal", "in_short": "as §1"}, "[6]": {"molecular_target": "Fuc(a1-2)[Gal(a1-3)]Gal(b1-4)GlcNAc(b1-6)GalNAc", "in_short": "as §1"}, "[7]": {"molecular_target": "Fuc(a1-2)[GalNAc(a1-3)]Gal(b1-4)GlcNAc(b1-2)Man", "in_short": "as §1"}, "[8]": {"molecular_target": "Fuc(a1-2)[GalNAc(a1-3)]Gal(b1-4)GlcNAc(b1-3)Gal(b1-4)GlcNAc(b1-3)Gal(b1-4)GlcNAc", "in_short": "as §1"}, "[9]": {"molecular_target": "Fuc(a1-3)[Gal(b1-4)]GlcNAc(b1-2)Man(a1-3)[Fuc(a1-3)[Gal(b1-4)]GlcNAc(b1-2)Man(a1-6)]Man(b1-4)GlcNAc(b1-4)[Fuc(a1-6)]GlcNAc", "in_short": "as §1"}, "[10]": {"molecular_target": "Gal(a1-3)Gal", "in_short": "as §1"}, "[11]": {"molecular_target": "Gal(a1-3)Gal(b1-4)GlcNAc(b1-3)GalNAc", "in_short": "as §1"}, "[12]": {"molecular_target": "Gal(a1-4)Gal(b1-4)GlcNAc(b1-2)Man(a1-3)[Gal(a1-4)Gal(b1-4)GlcNAc(b1-2)Man(a1-6)]Man(b1-4)GlcNAc(b1-4)GlcNAc", "in_short": "as §1"}, "[13]": {"molecular_target": "Gal(b1-2)Gal", "in_short": "as §1"}, "[14]": {"molecular_target": "Gal(b1-3)GalNAc(b1-3)Gal", "in_short": "as §1"}, "[15]": {"molecular_target": "Gal(b1-3)GalNAc(b1-4)[Neu5Ac(a2-3)]Gal(b1-4)Glc", "in_short": "as §1"}, "[16]": {"molecular_target": "Gal(b1-4)GlcNAc(b1-2)Man", "in_short": "as §1"}, "[17]": {"molecular_target": "Gal(b1-4)GlcNAc(b1-2)[Gal(b1-4)GlcNAc(b1-4)]Man(a1-3)[Gal(b1-4)GlcNAc(b1-2)Man(a1-6)]Man(b1-4)GlcNAc(b1-4)GlcNAc", "in_short": "as §1"}, "[18]": {"molecular_target": "Gal(b1-4)GlcNAc(b1-3)Gal(b1-4)GlcNAc", "in_short": "as §1"}, "[19]": {"molecular_target": "Gal(b1-4)GlcNAc(b1-3)Gal(b1-4)GlcNAc(b1-3)Gal(b1-4)GlcNAc(b1-3)Gal(b1-4)GlcNAc(b1-3)Gal(b1-4)GlcNAc(b1-2)Man(a1-3)[Gal(b1-4)GlcNAc(b1-3)Gal(b1-4)GlcNAc(b1-3)Gal(b1-4)GlcNAc(b1-3)Gal(b1-4)GlcNAc(b1-3)Gal(b1-4)GlcNAc(b1-2)Man(a1-6)]Man(b1-4)GlcNAc(b1-4)GlcNAc", "in_short": "as §1"}, "[20]": {"molecular_target": "Gal(b1-4)GlcNAc(b1-3)Gal(b1-4)GlcNAc(b1-3)Gal(b1-4)GlcNAc(b1-3)Gal(b1-4)GlcNAc(b1-3)Gal(b1-4)GlcNAc(b1-2)Man(a1-3)[Gal(b1-4)GlcNAc(b1-3)Gal(b1-4)GlcNAc(b1-3)Gal(b1-4)GlcNAc(b1-3)Gal(b1-4)GlcNAc(b1-3)Gal(b1-4)GlcNAc(b1-2)Man(a1-6)]Man(b1-4)GlcNAc(b1-4)[Fuc(a1-6)]GlcNAc", "in_short": "as §1"}, "[21]": {"molecular_target": "Gal3S(b1-3)GalNAc", "in_short": "as §1"}, "[22]": {"molecular_target": "Gal6S(b1-4)GlcNAc6S", "in_short": "as §1"}, "[23]": {"molecular_target": "GalNAc(b1-3)Gal(a1-4)Gal(b1-4)GlcNAc", "in_short": "as §1"}}, "note": "Only a selection was taken, and the strongest signals are over-represented in it overall."}
{"binder": "pTFF2 (Sus scrofa), P01359 (protein) KPAACRCSRQDPKNRVNCGFPGITSDQCFTSGCCFDSQVPGVPWCFKPLPAQESEECVMEVSARKNCGYPGISPEDCAARNCCFSDTIPEVPWCFFPMSVEACHY", "values": [{"measurement": "glycan array binding signal (z-score)", "setting": "[1]", "result": -0.047}, {"measurement": "glycan array binding signal (z-score)", "setting": "[2]", "result": 0.121}, {"measurement": "glycan array binding signal (z-score)", "setting": "[3]", "result": 0.716}, {"measurement": "glycan array binding signal (z-score)", "setting": "[4]", "result": -0.991}, {"measurement": "glycan array binding signal (z-score)", "setting": "[5]", "result": -0.204}, {"measurement": "glycan array binding signal (z-score)", "setting": "[6]", "result": -0.303}, {"measurement": "glycan array binding signal (z-score)", "setting": "[7]", "result": 0.535}, {"measurement": "glycan array binding signal (z-score)", "setting": "[8]", "result": -0.048}, {"measurement": "glycan array binding signal (z-score)", "setting": "[9]", "result": -0.109}, {"measurement": "glycan array binding signal (z-score)", "setting": "[10]", "result": -0.276}, {"measurement": "glycan array binding signal (z-score)", "setting": "[11]", "result": 0.196}, {"measurement": "glycan array binding signal (z-score)", "setting": "[12]", "result": 2.45}, {"measurement": "glycan array binding signal (z-score)", "setting": "[13]", "result": -1.31}, {"measurement": "glycan array binding signal (z-score)", "setting": "[14]", "result": 2.98}, {"measurement": "glycan array binding signal (z-score)", "setting": "[15]", "result": 2.82}, {"measurement": "glycan array binding signal (z-score)", "setting": "[16]", "result": -2.22}, {"measurement": "glycan array binding signal (z-score)", "setting": "[17]", "result": -0.702}, {"measurement": "glycan array binding signal (z-score)", "setting": "[18]", "result": -0.47}, {"measurement": "glycan array binding signal (z-score)", "setting": "[19]", "result": 2.48}, {"measurement": "glycan array binding signal (z-score)", "setting": "[20]", "result": 2.62}, {"measurement": "glycan array binding signal (z-score)", "setting": "[21]", "result": 0.185}, {"measurement": "glycan array binding signal (z-score)", "setting": "[22]", "result": 0.285}, {"measurement": "glycan array binding signal (z-score)", "setting": "[23]", "result": -0.4}]}
